Among all 2,000 compounds or so, about 100 (5%) were called active. Cut-off read from the data, not from the text of the source: active = z-score above about 2; inactive = the rest. This excerpt belongs to a sample that is enriched for actives.
Assay: modulators of mitochondrial supercomplex assembly, cell-based, luminescence, Hoechst nuclei count (AID 1645838);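 note: control cybrid cells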;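 for z-score: higher means more mitochondrial supercomplex formation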
Conditions: Cells, luminescence/Hoechst cell count ratio, supercomplex reporter; for z-score: stronger effect = higher value; for cell count: measured here: cell number, Hoechst nuclei count
[1] = library stock concentration (final well concentration not given) 46 uM
[2] = library stock concentration (final well concentration not given) 278 uM
[3] = library stock concentration (final well concentration not given) 1.67 mM
[4] = library stock concentration (final well concentration not given) 10 mM
[5] = library stock concentration (final well concentration not given) 80 uM
[6] = library stock concentration (final well concentration not given) 400 uM
[7] = library stock concentration (final well concentration not given) 2 mM

## COc1cccc(-c2cn(-c3ccc(CCN4CCC(O)CC4)cc3)c3ncnc(N)c23)c1
[1]
  z-score: -0.0662 (inactive)
  cell count: 6890
[2]
  z-score: -0.203 (inactive)
  cell count: 6710
[3]
  z-score: 0.503 (inactive)
  cell count: 6410
[4]
  z-score: 6.01 (active)
  cell count: 2860

## Nc1ncnc2c1c(-c1ccc(Oc3ccccc3)cc1)cn2C1CCCC1
[5]
  z-score: 0.00446 (inactive)
  cell count: 4810
[6]
  z-score: 0.328 (inactive)
  cell count: 4230
[7]
  z-score: 0.396 (inactive)
  cell count: 4080
[4]
  z-score: 0.246 (inactive)
  cell count: 3660

## Cn1cc(-c2ccc3c(c2)CCN3C(=O)Cc2cccc(C(F)(F)F)c2)c2c(N)ncnc21
[1]
  z-score: -0.404 (inactive)
  cell count: 6450
[2]
  z-score: -0.312 (inactive)
  cell count: 6260
[3]
  z-score: -0.398 (inactive)
  cell count: 6230
[4]
  z-score: 0.717 (inactive)
  cell count: 4040

## CCCCCC(O)CCC1C(O)C[C@H]2Cc3c(cccc3OCC(=O)O)C[C@@H]12 (stereo partly specified)
[5]
  z-score: -0.232 (inactive)
  cell count: 6220
[6]
  z-score: -0.452 (inactive)
  cell count: 5860
[7]
  z-score: -0.204 (inactive)
  cell count: 5910
[4]
  z-score: -0.825 (inactive)
  cell count: 6040

## CCCCC/C=C\C/C=C\CCCCCCCC(=O)OCC(COC(=O)CCCCCCCCCCCCCCC)OC(=O)CCCCCCC/C=C\CCCCCCCC (stereo unspecified)
  z-score: 0.273 (inactive)
  cell count: 5490

## O=C(Nc1nnc(-c2ccco2)o1)c1cc(-c2ccccc2)nc2ccccc12
[1]
  z-score: 0.451 (inactive)
  cell count: 6600
[2]
  z-score: 0.815 (inactive)
  cell count: 6010
[3]
  z-score: 0.151 (inactive)
  cell count: 6640
[4]
  z-score: 2.24 (active)
  cell count: 4920

## COC(=O)C(NC(=O)c1cc(-c2ccccc2)nc2ccccc12)c1ccccc1 (stereo unspecified)
[1]
  z-score: -0.299 (inactive)
  cell count: 6610
[2]
  z-score: -0.209 (inactive)
  cell count: 6570
[3]
  z-score: -0.176 (inactive)
  cell count: 6890
[4]
  z-score: -0.0618 (inactive)
  cell count: 6540

## CCCC(=O)Nc1nc(-c2ccccc2)cc(-c2ccccc2)n1
[5]
  z-score: -0.0977 (inactive)
  cell count: 5390
[6]
  z-score: 0.0694 (inactive)
  cell count: 5300
[7]
  z-score: -0.49 (inactive)
  cell count: 4980
[4]
  z-score: -0.335 (inactive)
  cell count: 5140

## CCCC/C=C/C=C/C=C\CCCCCCCC(=O)OC
  z-score: 0.121 (inactive)
  cell count: 4950

## O=C(O)CCC/C=C\C[C@@H]1C(=O)C[C@@H](O)[C@@H]1/C=C/[C@@H](O)CCc1ccccc1
  z-score: 0.113 (inactive)
  cell count: 5100

## O=C1C(Cc2ccc(O)cc2)N2C(=O)CCN(C(=O)NCc3ccccc3)C2CN1Cc1cccc2ccccc12 (stereo unspecified)
[1]
  z-score: -0.329 (inactive)
  cell count: 7210
[2]
  z-score: -0.452 (inactive)
  cell count: 7220
[3]
  z-score: -1.5 (inactive)
  cell count: 7090
[4]
  z-score: -0.675 (inactive)
  cell count: 4220

## CN(C)CCC1(c2ccc(Cl)cc2)Cc2ccccc2C(=O)O1 (stereo unspecified)
[1]
  z-score: -0.548 (inactive)
  cell count: 6980
[2]
  z-score: -0.51 (inactive)
  cell count: 6360
[3]
  z-score: -0.496 (inactive)
  cell count: 6480
[4]
  z-score: 0.011 (inactive)
  cell count: 6170

## C=C(C)[C@@H]1CCC(C)=C[C@H]1c1c(O)cc(C)cc1O
  z-score: -0.799 (inactive)
  cell count: 5690

## Nc1nc2c([nH]c(=O)n2[C@@H]2O[C@H](CO)[C@@H](O)[C@H]2O)c(=O)[nH]1
  z-score: -0.949 (inactive)
  cell count: 5870

## NC(=O)c1cccc(-c2cccc(OC(=O)NC3CCCCC3)c2)c1
  z-score: -0.595 (inactive)
  cell count: 5600

## COc1cc(NC(=O)c2ccc(-c3ccc(Cl)cc3)o2)cc(OC)c1
[1]
  z-score: -0.316 (inactive)
  cell count: 6650
[2]
  z-score: 0.0249 (inactive)
  cell count: 6230
[3]
  z-score: -0.417 (inactive)
  cell count: 6670
[4]
  z-score: -1 (inactive)
  cell count: 6710

## COc1cccc(-c2ccc(NC(=O)C3=C(C(=O)O)CCC3)c(F)c2)c1
[1]
  z-score: 0.0997 (inactive)
  cell count: 6810
[2]
  z-score: 0.11 (inactive)
  cell count: 6860
[3]
  z-score: -0.285 (inactive)
  cell count: 6660
[4]
  z-score: 7.02 (active)
  cell count: 3760

## C[C@@H](O)CCC[C@H](O)/C=C/C1=C(C/C=C\CCCC(=O)O)C(=O)CC1
  z-score: -0.229 (inactive)
  cell count: 5100

## c1ccc(Cc2ccncc2)cc1
[5]
  z-score: -0.46 (inactive)
  cell count: 5970
[6]
  z-score: -0.111 (inactive)
  cell count: 5030
[7]
  z-score: -0.201 (inactive)
  cell count: 5260
[4]
  z-score: -0.169 (inactive)
  cell count: 5220

## CC/C=C\C/C=C\C/C=C\CCCCCCCC(=O)O
  z-score: -0.381 (inactive)
  cell count: 5900

## CCCCCCCCCCCC(=O)CC(=O)N[C@H]1CCOC1=O
  z-score: -0.866 (inactive)
  cell count: 5800

## CCCCC[C@H](O)/C=C/[C@H]1CC[C@@H](O)[C@@H]1CCCCCCC(=O)O
  z-score: 0.234 (inactive)
  cell count: 5240

## CC1COCCN1c1cc(C2(S(C)(=O)=O)CC2)nc(-c2cccc3[nH]ccc23)n1 (stereo unspecified)
Library stock 10 mM
  outcome: inactive; censored for cell count
[5]
  z-score: -0.307 (inactive)
  cell count: 5900
[6]
  z-score: -0.152 (inactive)
  cell count: 5550
[7]
  z-score: 2.1 (active)
  cell count: 2180

## CCCCC[C@H](O)/C=C/[C@H]1[C@H](O)CC(=O)[C@@H]1CC(=O)CCCCC(=O)O
  z-score: 0.036 (inactive)
  cell count: 5230

## CN(C)C1CCc2[nH]c3ccc(NC(=O)c4ccc(F)cc4)cc3c2C1 (stereo unspecified)
[1]
  z-score: -0.478 (inactive)
  cell count: 6480
[2]
  z-score: -0.381 (inactive)
  cell count: 6070
[3]
  z-score: -0.318 (inactive)
  cell count: 6670
[4]
  z-score: -0.368 (inactive)
  cell count: 6110

## CCCCC[C@H](O)/C=C/[C@H]1C2COC(C2)[C@@H]1C/C=C/CCCC(=O)O (stereo partly specified)
  z-score: -0.6 (inactive)
  cell count: 5320

## Cc1cc(Nc2cc(N3CCN(C)CC3)nc(Sc3ccc(NC(=O)C4CC4)cc3)n2)n[nH]1
Library stock 80 µM
  outcome: inactive; censored for cell count
Library stock 400 µM
  outcome: inactive; censored for cell count
Library stock 2 mM
  outcome: inactive; censored for cell count
Library stock 10 mM
  outcome: inactive; censored for cell count
[5]
  z-score: 5.13 (active)
  cell count: 1630

## CCCCC(C)(C)[C@H](O)/C=C/[C@H]1C=CC(=O)[C@@H]1CCCCCCC(=O)O
  z-score: 0.218 (inactive)
  cell count: 4930

## CCCCC[C@@H](O)/C=C/[C@H]1[C@H](O)CC(=O)[C@@H]1C/C=C\CCCC(=O)O
  z-score: -0.0831 (inactive)
  cell count: 5100

## CCCCCCCCCCCCCCCCCCCCCCCCCCCCCCO
  z-score: -1.19 (inactive)
  cell count: 5750

## CCCCCCCCCCCCCCP(=O)(O)O
  z-score: 1.99 (active)
  cell count: 4360

## CCCCCCCCCCCC(=O)O
  z-score: 0.0111 (inactive)
  cell count: 5210

## O=C(O)CCn1nnc2ccccc21
[1]
  z-score: -0.598 (inactive)
  cell count: 7120
[2]
  z-score: -0.676 (inactive)
  cell count: 7440
[3]
  z-score: -0.406 (inactive)
  cell count: 7310
[4]
  z-score: -0.311 (inactive)
  cell count: 7490

## Cn1cncc1[C@@](N)(c1ccc(Cl)cc1)c1ccc2c(c1)c(-c1cccc(Cl)c1)cc(=O)n2C
[5]
  z-score: 0.384 (inactive)
  cell count: 5540
[6]
  z-score: 1.69 (inactive)
  cell count: 3990
[7]
  z-score: 2.04 (active)
  cell count: 3590
[4]
  z-score: 1.89 (inactive)
  cell count: 3700

## CCCCCCCC/C=C\CCCCCCCCCCCCCC(=O)N[C@@H](CO)[C@H](O)/C=C/CCCCCCCCCCCCC
  z-score: 0.191 (inactive)
  cell count: 5540

## CCCCC[C@H]1/C=C/[C@@H]2[C@@H](C/C=C\CCCC(=O)O1)[C@@H](O)C[C@H]2O
  z-score: -1.49 (inactive)
  cell count: 5780

## Cn1c2cc(S(C)=O)sc2c2cnn(Cc3cccc(N)c3)c(=O)c21 (stereo unspecified)
[1]
  z-score: 0.266 (inactive)
  cell count: 6150
[2]
  z-score: 0.15 (inactive)
  cell count: 6110
[3]
  z-score: -0.3 (inactive)
  cell count: 6540
[4]
  z-score: -0.338 (inactive)
  cell count: 6600

## O=P(O)(O)O[C@H]1[C@@H](O)[C@H](O)[C@@H](OP(=O)(O)O)[C@H](OP(=O)(O)O)[C@H]1O
  z-score: -0.14 (inactive)
  cell count: 4340

## COC(=O)NC(C)CNc1nccc(-c2cn(C(C)C)nc2-c2cc(Cl)cc(NS(C)(=O)=O)c2F)n1 (stereo unspecified)
[1]
  z-score: -0.459 (inactive)
  cell count: 6450
[2]
  z-score: -0.411 (inactive)
  cell count: 6190
[3]
  z-score: 0.775 (inactive)
  cell count: 4330
[4]
  z-score: 4.21 (active)
  cell count: 1620

## CCN(C)C(=O)Oc1cccc(C(C)N(C)C)c1 (stereo unspecified)
[5]
  z-score: -0.403 (inactive)
  cell count: 6790
[6]
  z-score: -0.339 (inactive)
  cell count: 6310
[7]
  z-score: -0.314 (inactive)
  cell count: 6660
[4]
  z-score: -0.639 (inactive)
  cell count: 6230

## Cc1ccc(-c2nn(C(C)(C)C)c3ncnc(N)c23)cc1
[1]
  z-score: 0.0479 (inactive)
  cell count: 6410
[2]
  z-score: 0.621 (inactive)
  cell count: 5940
[3]
  z-score: 1.98 (active)
  cell count: 6220
[4]
  z-score: 5.9 (active)
  cell count: 4640

## CC(C)(C)n1nc(-c2ccc(Cl)cc2)c2c(N)ncnc21
[5]
  z-score: -0.14 (inactive)
  cell count: 5420
[6]
  z-score: 0.32 (inactive)
  cell count: 5110
[7]
  z-score: 0.695 (inactive)
  cell count: 5300
[4]
  z-score: 1.68 (inactive)
  cell count: 4150

## CC(C)(C)n1nc(Cc2cccc3ccccc23)c2c(N)ncnc21
  z-score: -0.348 (inactive)
  cell count: 5760

## COc1cc(Cc2cnc(N)nc2N)c2c(c1OC)OC(C1CC1)C=C2 (stereo unspecified)
[5]
  z-score: -0.274 (inactive)
  cell count: 5160
[6]
  z-score: -0.19 (inactive)
  cell count: 5070
[7]
  z-score: -0.518 (inactive)
  cell count: 5260
[4]
  z-score: -0.337 (inactive)
  cell count: 4960

## CC(Sc1nc2ccccc2[nH]1)C(=O)N/N=C/c1cc(Br)ccc1O (stereo unspecified)
  z-score: -0.336 (inactive)
  cell count: 5170

## CC(Sc1nc2ccccc2[nH]1)C(=O)NN=Cc1cc(Br)ccc1O (stereo unspecified)
[1]
  z-score: -1.02 (inactive)
  cell count: 7560
[2]
  z-score: -0.707 (inactive)
  cell count: 6830
[3]
  z-score: -0.734 (inactive)
  cell count: 7060
[4]
  z-score: 3.92 (active)
  cell count: 3080

## CC/C=C\C/C=C\C/C=C\C/C=C\C/C=C\C/C=C\CCC(=O)NCCO
  z-score: -0.366 (inactive)
  cell count: 5340

## COc1ccc(CCOC2CCCCC2N2CCC(O)C2)cc1OC (stereo unspecified)
[5]
  z-score: 0.0501 (inactive)
  cell count: 5440
[6]
  z-score: 0.255 (inactive)
  cell count: 4950
[7]
  z-score: -0.0276 (inactive)
  cell count: 5110
[4]
  z-score: -0.648 (inactive)
  cell count: 5070

## CN1CCN(c2ccc(Nc3cc(-c4cccc(-n5ccc6cc(C7CC7)cc(F)c6c5=O)c4CO)cn(C)c3=O)nc2)CC1
[1]
  z-score: -0.128 (inactive)
  cell count: 6870
[2]
  z-score: 0.295 (inactive)
  cell count: 6260
[3]
  z-score: 0.189 (inactive)
  cell count: 6670
[4]
  z-score: 2.34 (active)
  cell count: 4620

Source: PubChem BioAssay AID1645838 (ICCB-Longwood Screening Facility, Harvard Medical School, 2021)
